Data published in PubChem BioAssay (NCI).
Compounds without any hit were thinned out: in the full panel of roughly 83,000, 20% have a hit.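 Treatment: one concentration, 48 hours, 96-well format. Scoring: percent growth, with anything below 10 considered active.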 Unmarked numbers belong to inactive results. Calls of active or inactive are those of the source.

System: HL-60(TB) leukemia
Experiment: NCI-60 one-dose screen, 48 h (100 = growth as untreated, 0 = no growth, -100 = all killed)
Details: 10 µM unless noted

SMILES	growth
CCOC(=O)c1sc(NC(=O)COc2ccc(/C=C3\CCc4cc(OC)ccc4C3=O)cc2)nc1C	-57.4% (active)
COc1ccc(-n2nc(C)c3c(Oc4ccc(NC(=O)Nc5c(Cl)cccc5Cl)cc4)ncnc32)cc1	100%
N#CC1C(=O)SC2c3ccccc3C(=O)c3ccccc3C12 (centres undefined)	98.4%
COc1ccc(C(=O)C(CN(C)C)c2ccccc2)cc1 (centres undefined)	3.71% (active)
CCCCCCCCN(CCCCCCCC)CC(O)c1cc(Cl)ccc1OC (centres undefined)	73.4%
O=C(c1ccccc1)c1ccc(N2C(=O)C3C4c5ccccc5C(/C=C/C(=O)c5ccccn5)(c5ccccc54)C3C2=O)cc1 (centres undefined)	30%
C=C1C[C@H](O)[C@H](Br)C(C)(C)[C@@]12CCC(C)=C(Cl)C2	-8.6% (active)
CN1CCN(CCCOc2ccc3ncnc(Nc4ccc(OCc5cccc(F)c5)c(Cl)c4)c3c2)CC1	-42.3% (active)
O=C(Nc1cccc([N+](=O)[O-])c1)c1ccc(Cl)c(Cl)c1	87.8%
O=C1CSC(c2c(Cl)cccc2Cl)N1c1nc(Cl)cc(=O)[nH]1 (centres undefined)	161%
CC(C)=CCNc1ncnc2c1ncn2C1OC(CO)C(O)C1O (centres undefined)	-40.7% [1 mM] (active)
S=C(Nc1ccccc1)N1CCCCC1	93.5%
CCSC1=CC(=O)c2ccccc2C1=O	50.9%
C[C@@H]1O[C@@H](O[C@@H]2C[C@H](c3ccc4c(c3O)C(=O)C3=C(C4=O)[C@@]4(O)C(=O)C[C@](C)(O)C[C@@]4(O)C=C3)O[C@H](C)[C@H]2O)C[C@H](O)[C@@H]1O	99.5%
O=C(Cn1cc(CSc2nc3ccccc3o2)nn1)Nc1ccc(F)cc1F	102%
COc1ccc(-n2cc(-c3cc(OC)c(OC)c(OC)c3)n(C(C)=O)c2=O)cc1	126%
COc1ccc(Oc2ccc(/C=C/C(=O)c3ccc(OC)c(OC)c3)cc2)cc1	-61.4% (active)
C=CCn1c(C)nc2ccc(Nc3nc(Nc4ccc(F)cc4)nc4ccccc34)cc21	51.6%
COc1ccc(CCc2nc3cc(-c4c(C)noc4C)ccc3n2CCN2CCOCC2)cc1	5.97% (active)
CCN(CC)P(=O)(N(CC)CC)N(CCCSC/C=C(\C)CC/C=C(\C)CCC=C(C)C)CCCN1CCN(C)CC1	83.3%

SMILES	growth
CCN1C(=O)N(CC)C2C1NN=c1s/c(=C\c3ccc(C(F)(F)F)cc3)c(=O)n12 (centres undefined)	-49.2% (active)
NCCOCCOc1ccccc1	108%
CCCC/C=N/NC(=S)NCc1ccccc1	105%
CN(C)CCCNc1c2ccccc2nc2ccccc12	72.8%
OC1(c2ccc(Cl)c(C(F)(F)F)c2)CCN(CCCC(c2ccc(F)cc2)c2ccc(F)cc2)CC1	-49.6% (active)
N#CCCN1C/C(=C/c2ccc(Cl)cc2)C(=O)/C(=C/c2ccc(Cl)cc2)C1	-16.5% (active)
CNC(=O)c1cc(Oc2ccc(NC(=O)Nc3ccc(Cl)c(SC)c3)c(F)c2)ccn1	45.5%
Cc1cc(C)n(C(=O)CSc2nc3sc4c(c3c(=O)n2-c2ccccc2)CCCCC4)n1	107%
NC(=O)C1=C[C@H]2[C@H]3C=C[C@@]2(O)C(=O)O[C@@H]3O1	41.6%
Cc1csc(NC(c2ccc(Br)cc2)c2c(C)nc3ccccn23)n1 (centres undefined)	102%
COc1ccc(-c2nnc(COc3ccc(C(=O)/C=C/c4ccco4)cc3)o2)cc1	79.7%
CCOc1ccc2c(c1)c(C)cc(C)[n+]2CC	61.5%
COc1ccc(Cl)cc1Nc1nc(C(F)(F)F)ccc1C(=O)N/N=C/c1ccc(Cl)cc1	9.34% (active)
Cc1ccc(C(=O)/C=C/c2ccccc2)s1	97.1%
Cc1cc(C(N)=O)cc(C)c1C(=O)OCCCl	106%
COC(=O)c1ccc2c(c1)c1c(C)c3cnccc3c(C)c1n2C	-2.92% (active)
O=C(Nc1ccc(OCc2nnc(-c3ccccc3)o2)c(F)c1)Nc1ccc(Cl)c(C(F)(F)F)c1	-19.7% (active)
O=C(N/N=C/c1cc2ccccc2c2ccccc12)c1cc(O)c(O)c(O)c1	39.9%
O=C(/C=C/c1ccco1)Nc1ncc(Cc2cc(Cl)ccc2Cl)s1	-50% (active)
